Data as given in PubChem BioAssay (NCATS).
Inconclusive results are not listed. The source made the active and inactive calls. The call rests on the fitted dose curve; in most records, active means well fitted cell-killing curve with a large enough effect; inconclusive means small, poorly fitted or top-dose-only effect, or effect the other way; inactive means flat fitted curve, though single readings scatter.

Columns and labels:
Experiment in all cases: Primary qHTS to identify gynecologic anti-cancer compounds using libraries of approved drugs and bioactive compounds (AID 1345084); further: nearly all actives have a fitted effect of over 55% in size
[1] = test system: CAOV3; conditions: Gynecologic cancer cell panel viability, ATPlite luminescence, 48 h; series mostly up to 57.5 µM
In short: (§1)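 Cell viability after 48 h drug treatment, ATPlite luminescence readout; five doses.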

[2] = test system: CASKI; conditions: Gynecologic cancer cell panel viability, ATPlite luminescence, 48 h; series mostly up to 57.5 µM
In short: as §1

[3] = test system: Es-2; conditions: Gynecologic cancer cell panel viability, ATPlite luminescence, 48 h; series mostly up to 57.5 µM
In short: as §1

[4] = test system: HeLa; conditions: Gynecologic cancer cell panel viability, ATPlite luminescence, 48 h; series mostly up to 57.5 µM
In short: as §1

[5] = test system: Hek293T; conditions: Gynecologic cancer cell panel viability, ATPlite luminescence, 48 h, control line for the selectivity index; series mostly up to 57.5 µM
In short: as §1

[6] = test system: JEG-3; conditions: Gynecologic cancer cell panel viability, ATPlite luminescence, 48 h; series mostly up to 57.5 µM
In short: as §1

[7] = test system: OV90; conditions: Gynecologic cancer cell panel viability, ATPlite luminescence, 48 h; series mostly up to 57.5 µM
In short: as §1

[8] = test system: PA-1; conditions: Gynecologic cancer cell panel viability, ATPlite luminescence, 48 h; series mostly up to 57.5 µM
In short: as §1

[9] = test system: SKOV3; conditions: Gynecologic cancer cell panel viability, ATPlite luminescence, 48 h; series mostly up to 57.5 µM
In short: as §1

[10] = test system: Tov-21-G; conditions: Gynecologic cancer cell panel viability, ATPlite luminescence, 48 h; series mostly up to 57.5 µM
In short: as §1

[11] = test system: Tov112D; conditions: Gynecologic cancer cell panel viability, ATPlite luminescence, 48 h; series mostly up to 57.5 µM
In short: as §1
On the % scale 0 is the no-effect control and ±100 the full control effect.

C/C(=C/CCC(CO)C1CCC2(C)C3CCC4C(C)(C)C(OC5OC(CO)C(O)C(O)C5O)CC(O)C45CC35CCC12C)COC1OC(CO)C(O)C(O)C1O (stereo not given)
inactive: Potency [1] | Potency [2] | Potency [3] | Potency [4] | Potency [5] | Potency [6] | Potency [7] | Potency [8] | Potency [9] | Potency [10] | Potency [11]

CO[C@@H]1COCC[C@@H]1N[C@@H]1CC[C@@](C(=O)N2CCc3ncc(C(F)(F)F)cc3C2)(C(C)C)C1
inactive: Potency [1] | Potency [2] | Potency [3] | Potency [4] | Potency [5] | Potency [6] | Potency [7] | Potency [8] | Potency [9] | Potency [10] | Potency [11]

CC(C)CC(=O)n1cc(C(N)=O)c(=O)cc1C(O)c1ccccc1 (stereo not given)
inactive: Potency [1] | Potency [2] | Potency [3] | Potency [4] | Potency [5] | Potency [6] | Potency [7] | Potency [8] | Potency [9] | Potency [10] | Potency [11]

O=C(O[C@H]1[C@@H]2C=CO[C@@H](O[C@@H]3O[C@H](CO)[C@@H](O)[C@H](O)[C@H]3O)[C@@H]2[C@@]2(CO)O[C@@H]12)c1ccc(O)c(O)c1
inactive: Potency [1] | Potency [2] | Potency [3] | Potency [4] | Potency [5] | Potency [6] | Potency [7] | Potency [8] | Potency [9] | Potency [10] | Potency [11]

CC(/C=C/C1(O)C2(C)COC1(C)CC(=O)C2)O[C@@H]1O[C@H](CO)[C@@H](O)[C@H](O)[C@H]1O (stereo not given in full)
inactive: Potency [1] | Potency [2] | Potency [3] | Potency [4] | Potency [5] | Potency [6] | Potency [7] | Potency [8] | Potency [9] | Potency [10] | Potency [11]

O=C1Nc2ccc(O)cc2O[C@H]1O[C@@H]1O[C@H](CO)[C@@H](O)[C@H](O)[C@H]1O
inactive: Potency [1] | Potency [2] | Potency [3] | Potency [4] | Potency [5] | Potency [6] | Potency [7] | Potency [8] | Potency [9] | Potency [10] | Potency [11]

CN(C)c1cccc(-c2c3c(=O)n(-c4ccccc4Cl)[nH]c3cc(=O)n2C)c1
inactive: Potency [1] | Potency [2] | Potency [3] | Potency [4] | Potency [5] | Potency [6] | Potency [7] | Potency [8] | Potency [9] | Potency [10] | Potency [11]

CC1CCC2C(C)(C)C(O)CCC2(C)C12Cc1c(O)cc3c(c1O2)C(N)=NC3 (stereo not given)
inactive: Potency [1] | Potency [2] | Potency [3] | Potency [4] | Potency [5] | Potency [6] | Potency [7] | Potency [8] | Potency [9] | Potency [10] | Potency [11]

CC(/C=C/C1(O)C(C)CC(O)CC1(C)C)OC1OC(CO)C(O)C(O)C1O (stereo not given)
inactive: Potency [1] | Potency [2] | Potency [3] | Potency [4] | Potency [5] | Potency [6] | Potency [7] | Potency [8] | Potency [9] | Potency [10] | Potency [11]

COc1cc(/C=C/C(=O)OC2CC3CCC2(C)C3(C)C)ccc1O (stereo not given)
inactive: Potency [1] | Potency [2] | Potency [3] | Potency [4] | Potency [5] | Potency [6] | Potency [7] | Potency [8] | Potency [9] | Potency [10] | Potency [11]

C[C@H]1[C@H](C)CC[C@]2(C(=O)O)CC[C@]3(C)C(=CC[C@@H]4[C@@]5(C)C[C@@H](O)[C@H](O)[C@@](C)(CO)[C@@H]5CC[C@]43C)[C@H]12
inactive: Potency [1] | Potency [2] | Potency [3] | Potency [4] | Potency [5] | Potency [6] | Potency [7] | Potency [8] | Potency [9] | Potency [10] | Potency [11]

CC(=O)OC[C@@]12[C@H](O)C[C@]3(C)C(=CCC4[C@@]5(C)CC[C@H](O[C@@H]6O[C@H](C(=O)O)[C@@H](O[C@@H]7O[C@H](CO)[C@@H](O)[C@H](O)[C@H]7O)[C@H](O)[C@H]6O[C@@H]6O[C@H](CO)[C@@H](O)[C@H](O)[C@H]6O)[C@](C)(CO)C5CC[C@]43C)[C@@H]1CC(C)(C)[C@@H](OC(C)=O)[C@@H]2O (stereo not given in full)
inactive: activity change, negative = cytotoxicity [1] 8.05% [at 11.6 µM] | activity change, negative = cytotoxicity [2] 5.42% [at 11.6 µM] | activity change, negative = cytotoxicity [3] 3.37% [at 11.6 µM] | activity change, negative = cytotoxicity [4] 2.68% [at 11.6 µM] | activity change, negative = cytotoxicity [5] 0.0542% [at 11.6 µM] | activity change, negative = cytotoxicity [6] -2.75% [at 11.6 µM] | activity change, negative = cytotoxicity [7] -1.56% [at 11.6 µM] | activity change, negative = cytotoxicity [8] 0.948% [at 11.6 µM] | activity change, negative = cytotoxicity [9] 8.16% [at 11.6 µM] | activity change, negative = cytotoxicity [10] 2.04% [at 11.6 µM] | activity change, negative = cytotoxicity [11] 1.86% [at 11.6 µM]

C=CC1C(O[C@@H]2O[C@H](CO)[C@@H](O)[C@H](O)[C@H]2O)OC=C(C(=O)OC)C1CC(=O)O (stereo not given in full)
inactive: Potency [1] | Potency [2] | Potency [3] | Potency [4] | Potency [5] | Potency [6] | Potency [7] | Potency [8] | Potency [9] | Potency [10] | Potency [11]

CCNC(=O)[C@H]1O[C@H](n2cnc3c(NCC(c4ccccc4)c4ccccc4)nc(C(=O)NCCNC(=O)NC4CCN(c5ccccn5)CC4)nc32)[C@H](O)[C@@H]1O
inactive: Potency [1] | Potency [2] | Potency [3] | Potency [4] | Potency [5] | Potency [6] | Potency [7] | Potency [8] | Potency [9] | Potency [10] | Potency [11]

CC1=CC(=O)C2C(C)(C)CC(O)CC2(C)C1CO (stereo not given)
inactive: Potency [1] | Potency [2] | Potency [3] | Potency [4] | Potency [5] | Potency [6] | Potency [7] | Potency [8] | Potency [9] | Potency [10] | Potency [11]
